In paper PMC5540273 (PLoS ONE, 2017):

Assays:
Conditions in all cases: concentration: 1 μM, replicates: in singlicate; n = 1
DYRK1B = test system: DYRK1B
DYRK2 = test system: DYRK2
EGFR = test system: EGFR
EIF2AK1 = test system: EIF2AK1
EPHA1 = test system: EPHA1
EPHA2 = test system: EPHA2
EPHA3 = test system: EPHA3
EPHA4 = test system: EPHA4
EPHA5 = test system: EPHA5
EPHA6 = test system: EPHA6
EPHA7 = test system: EPHA7
EPHA8 = test system: EPHA8
EPHB1 = test system: EPHB1
EPHB2 = test system: EPHB2
EPHB3 = test system: EPHB3
EPHB4 = test system: EPHB4
EPHB6 = test system: EPHB6
ERBB2 = test system: ERBB2
ERBB3 = test system: ERBB3
ERBB4 = test system: ERBB4
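Also: KINOMEscan kinase panel screen.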

Compound	%Inh (DYRK1B)	%Inh (DYRK2)	%Inh (EGFR)	%Inh (EIF2AK1)	%Inh (EPHA1)	%Inh (EPHA2)	%Inh (EPHA3)	%Inh (EPHA4)	%Inh (EPHA5)	%Inh (EPHA6)	%Inh (EPHA7)	%Inh (EPHA8)	%Inh (EPHB1)	%Inh (EPHB2)	%Inh (EPHB3)	%Inh (EPHB4)	%Inh (EPHB6)	%Inh (ERBB2)	%Inh (ERBB3)	%Inh (ERBB4)
NCCCC(NC(=O)c1cc(Br)c(-c2ccnc3[nH]ccc23)s1)c1ccccc1.O=C(O)C(F)(F)F.O=C(O)C(F)(F)F (stereo not shown) [GSK1287544]	22%	37%	4%	0%	6%	0%	0%	11%	5%	18%	8%	7%	30%	0%	0%	15%	0%	0%	0%	15%
COc1cc(Nc2ncc3c(C)nc(-c4cc5ccccc5[nH]4)n3n2)cc(OC)c1OC [GW869516]	81%	0%	0%	0%	41%	49%	7%	46%	16%	0%	0%	4%	58%	36%	0%	47%	0%	14%	26%	34%
O=C(Nc1n[nH]c2cc(-c3ccoc3)ccc12)C1CC1 [SB-738481]	23%	75%	6%	0%	13%	0%	0%	5%	2%	9%	0%	31%	0%	0%	0%	5%	10%	0%	0%	0%
Cc1ccc(S(=O)(=O)Nc2ccc(Nc3nccc(Nc4cccc5[nH]ncc45)n3)cc2)cc1 [GSK581271]	0%	12%	42%	0%	66%	21%	0%	13%	0%	0%	12%	30%	29%	0%	3%	26%	31%	14%	0%	39%
COc1cccc(C(=O)Nc2cccc(Oc3ccc4nc(NC(=O)C5CC5)cn4n3)c2)c1	19%	9%	78%	0%	42%	98.7%	62%	79%	57%	68%	5%	98.4%	87%	94.5%	0%	85%	98.5%	4%	10%	6%
CN1CCN(Cc2cccc(-c3ccc4c(Nc5ccc(Oc6ccccc6)cc5)ccnc4c3)c2)CC1 [GW578342]	13%	0%	87%	0%	0%	4%	3%	0%	0%	7%	0%	0%	25%	16%	7%	10%	87%	62%	99.1%	55%
COc1ccc(-c2coc3ccc(-c4nnc(SCc5ccc(OC)c(C(F)(F)F)c5)o4)cc23)cc1	0%	14%	0%	5%	0%	2%	0%	8%	18%	17%	19%	14%	26%	24%	20%	0%	16%	19%	28%	21%
COCCOCCOc1cc2ncc3c4ccc(C#N)cc4[nH]c3c2cc1OC	72%	70%	12%	0%	15%	33%	0%	23%	11%	25%	11%	9%	6%	23%	11%	25%	56%	34%	0%	0%
Cl.Cl.NCC(C(=O)Nc1cc(Br)c(-c2ccnc3[nH]ccc23)s1)c1ccccc1 (stereo not shown) [GSK1269851]	33%	78%	27%	0%	83%	4%	48%	28%	0%	32%	0%	13%	0%	0%	27%	42%	1%	5%	0%	52%
COc1cc(Nc2nccc(N3CCC(NC(=O)Nc4cccc(C(C)=O)c4)C3)n2)cc(OC)c1OC (stereo not shown) [GSK1379753]	67%	21%	22%	0%	5%	0%	0%	3%	0%	8%	11%	16%	18%	0%	13%	6%	88%	2%	0%	19%
Nc1ncc(-c2ccc3nccc(-c4ccncc4)c3c2)cc1S(=O)(=O)N1CCOCC1 [GSK1627798]	0%	21%	18%	0%	4%	4%	0%	0%	0%	5%	4%	15%	1%	0%	3%	3%	36%	0%	0%	0%
c1ccc(Oc2ccc(Nc3ccnc4cc(-c5ccc(CNCCN6CCOCC6)o5)ccc34)cc2)nc1 [GW567145]	0%	15%	39%	0%	72%	12%	17%	0%	0%	0%	0%	7%	0%	5%	0%	0%	98%	44%	98.4%	7%
CN(C)S(=O)(=O)c1cc(-c2ccc3nccc(-c4cccc(S(N)(=O)=O)c4)c3c2)cnc1N [GSK1669921]	0%	44%	18%	8%	10%	9%	0%	20%	0%	18%	15%	27%	31%	0%	11%	16%	25%	15%	0%	0%
Cc1cccc(NC(=O)Nc2ccc(Oc3ncnc4ccn(C)c34)cc2)c1	9%	0%	1%	0%	0%	0%	17%	0%	9%	28%	18%	0%	6%	0%	21%	0%	91%	49%	0%	12%
CC(C)c1nc(-c2cccc(NS(=O)(=O)c3c(F)cccc3F)c2F)c(-c2ccnc(Nc3ccc(N4CCOCC4)nc3)n2)s1 [GSK2008607]	0%	16%	94.3%	66%	98.9%	86%	69%	74%	0%	94.7%	0%	99.4%	40%	0%	0%	0%	99%	92.1%	97.7%	97.7%
c1ccc(-c2cnc3nccnn23)cc1 [AH20685]	5%	3%	14%	0%	0%	11%	0%	0%	0%	0%	0%	5%	0%	0%	1%	0%	1%	0%	0%	0%
CCc1ccc(-c2ccc3c(c2)-c2c(cnn2C)S(=O)(=O)N3C)cc1	3%	0%	15%	0%	0%	0%	0%	1%	8%	0%	0%	0%	0%	0%	0%	1%	25%	0%	0%	4%
CCn1c(-c2nonc2N)nc2c(C#CC(C)(C)O)nc(OC[C@H](N)c3ccccc3)cc21 [GSK943949]	0%	9%	12%	0%	2%	5%	0%	0%	0%	0%	0%	0%	8%	0%	0%	0%	28%	12%	0%	0%

Compound	%Inh (DYRK1B)	%Inh (DYRK2)	%Inh (EGFR)	%Inh (EIF2AK1)	%Inh (EPHA1)	%Inh (EPHA2)	%Inh (EPHA3)	%Inh (EPHA4)	%Inh (EPHA5)	%Inh (EPHA6)	%Inh (EPHA7)	%Inh (EPHA8)	%Inh (EPHB1)	%Inh (EPHB2)	%Inh (EPHB3)	%Inh (EPHB4)	%Inh (EPHB6)	%Inh (ERBB2)	%Inh (ERBB3)	%Inh (ERBB4)
COC(=O)Nc1nc2ccc(Oc3ccc(NC(=O)Nc4cc(C(F)(F)F)ccc4F)cc3)cc2n1C.Cl [GW692089]	26%	0%	0%	0%	36%	75%	26%	65%	0%	84%	72%	91.5%	35%	43%	17%	48%	67%	28%	29%	4%
CCn1c(-c2nonc2N)nc2c(C#CC(C)(C)O)ncc(OCCCCN)c21.O=C(O)C(F)(F)F.O=C(O)C(F)(F)F [GSK507274]	0%	8%	9%	27%	20%	43%	38%	8%	0%	20%	0%	3%	0%	0%	27%	29%	6%	5%	0%	41%
COc1cccc(-c2ccc3c(NC(=O)C4CC4)n[nH]c3n2)c1 [SB-710903]	0%	73%	20%	5%	20%	0%	0%	20%	0%	23%	16%	30%	0%	24%	24%	16%	48%	51%	0%	36%
O=C(Nc1n[nH]c2nc(-c3ccc(O)cc3)ccc12)C1CC1 [SB-710363]	65%	97.2%	0%	0%	0%	0%	16%	3%	0%	17%	0%	0%	0%	16%	0%	0%	38%	0%	94.6%	6%
FC(F)(F)c1ccc(/C=C/c2cncnc2Nc2ccc3[nH]c(Cc4ccccc4)nc3c2)cc1 [GW709199]	31%	0%	46%	0%	10%	12%	0%	0%	0%	0%	0%	1%	9%	7%	5%	37%	0%	69%	69%	72%
COc1ccc(CNC(=O)NC2CCN(c3ccnc(Nc4ccc(F)cc4)n3)CC2)cc1 [GSK1379788]	0%	0%	13%	0%	7%	1%	1%	0%	0%	0%	0%	0%	1%	0%	0%	7%	38%	34%	10%	25%
Cl.Cl.NCC(NCc1ccc(-c2ccnc3[nH]ccc23)s1)c1ccccc1 (stereo not shown) [GSK1321565]	25%	80%	24%	0%	24%	0%	0%	0%	0%	0%	0%	0%	13%	0%	5%	7%	27%	0%	19%	11%
Cn1cc(-c2ccc3c(c2)CCN3C(=O)Cc2cccc(Cl)c2)c2c(N)ncnc21 [GSK2606590]	0%	5%	2%	89%	11%	10%	0%	0%	0%	17%	13%	34%	15%	0%	9%	8%	86%	5%	0%	0%
c1ccc(-c2n[nH]cc2Nc2ccnc3ccccc23)nc1 [GW694077]	100%	90%	15%	0%	0%	0%	0%	4%	0%	0%	11%	21%	18%	0%	1%	0%	0%	0%	4%	0%
O=C(Nc1cccc(-c2nn3ncccc3c2-c2ccnc(Nc3ccccc3)n2)c1)c1c(F)cccc1F [GSK198271]	100%	26%	100%	52%	42%	10%	4%	0%	0%	8%	5%	19%	18%	11%	1%	6%	63%	95.2%	80%	100%
COc1ccc(Nc2nccc(N3CCC(NC(=O)Nc4cccc(OC)c4)C3)n2)cc1 (stereo not shown) [GSK1379742]	0%	0%	20%	0%	10%	0%	0%	1%	0%	8%	6%	11%	9%	0%	12%	0%	9%	34%	4%	0%
Cc1ccc(C(=O)Nc2ccc(Nc3ccnc4cc(-c5nccs5)ccc34)cc2O)cc1.Cl [GW494702]	0%	0%	45%	6%	8%	15%	0%	9%	0%	15%	0%	0%	11%	21%	20%	12%	50%	42%	21%	10%
COc1cc2c(cc1OCCN1CCNCC1)ncc1c3ccc(C#N)cc3[nH]c21	63%	73%	26%	0%	3%	3%	0%	1%	2%	0%	0%	0%	0%	2%	0%	0%	55%	4%	0%	28%
Cl.c1ccc(-c2ccc3c(Nc4ccc5[nH]ccc5c4)ccnc3c2)nc1 [GW440138]	0%	0%	89%	0%	48%	1%	8%	0%	0%	54%	3%	25%	11%	0%	1%	5%	79%	63%	50%	44%
CN(C)Cc1ccc(-c2ccc3c(Nc4ccc(Oc5ccccn5)cc4)ccnc3c2)o1 [GW567148]	0%	0%	53%	0%	79%	1%	0%	60%	0%	53%	0%	13%	0%	0%	30%	0%	97.4%	45%	98.9%	0%
Cl.c1ccc(-c2ccc3c(Nc4ccc5[nH]ncc5c4)ccnc3c2)nc1 [GW440137]	31%	26%	66%	0%	32%	0%	7%	2%	0%	28%	0%	16%	13%	0%	0%	6%	46%	34%	35%	31%
Cc1cccc(Nc2nc(N[C@H]3CCNC3)ncc2C(N)=O)c1.Cl [GSK2197149]	12%	32%	50%	22%	0%	0%	45%	8%	0%	7%	10%	15%	27%	0%	12%	0%	0%	13%	0%	23%
